This is part of a sample that, as a whole, favours compounds with a hit. Of some 83,000 tested, about 20% had one in any assay.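 In brief: 96-well plates, 48 h treatment, single concentration, percent growth endpoint.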 A number with no mark means an inactive call. The source made the active and inactive calls. Rule for the calls: active = growth percent below 10; inactive = the rest.
System: SNB-75 CNS
Assay: NCI-60 one-dose screen, 48 h (100 = growth as untreated, 0 = no growth, -100 = all killed)
Conditions: 10 µM unless noted

| SMILES | growth |
| --- | --- |
| NS(=O)(=O)c1ccc(Nc2nc(N/N=C/c3c[nH]c4ccccc34)nc(Nc3ccccc3)n2)cc1 | 70.8% |
| CCc1cccc2c3c(sc12)C(c1ccc(OC)cc1)C(C#N)=C(/N=C/c1ccc(Cl)cc1)O3 (stereo not drawn) | 3.81% (active) |
| Cn1ccnc1C(=O)/C=C/c1ccc(CNC(=O)c2ccc(F)cc2)cc1 | 60.6% |
| N#Cc1cccc(NC(=O)c2cc(-c3ccc(F)cc3F)ccc2O)c1 | 3.99% (active) |
| O=S(=O)(NCCCNc1nccc(-c2[nH]c(-c3ccccc3)nc2-c2ccc(Cl)c(O)c2)n1)c1cccc2ccccc12 | 43.4% |
| CC1(C)[C@@H](O)CC[C@]2(C)[C@H]3CC[C@@H]4[C@H]5[C@H](C(=O)/C=C\c6ccncc6)CC[C@]5(O)CC[C@@]4(C)[C@]3(C)CC[C@@H]12 | 21.2% |
| CS(=O)(=O)Nc1cc(-c2ccc3ncc(C#N)c(N[C@H](CO)c4ccccc4)c3c2)cnc1Cl | 36% |
| O=C(CSc1nc2ccccc2c(=O)n1-c1ccccc1)Nc1ccc(-c2nc3ccc([N+](=O)[O-])cc3[nH]2)cc1 | 82.5% |
| Oc1cccc2ccc(-c3nnc(SCc4ccc(O)c5ncccc45)n3-c3ccccc3)nc12 | 9.14% (active) |
| C=CCn1c(SCC(=O)Nc2ccc(C(=O)/C=C/c3ccc(C)cc3)cc2)nnc1-c1c[nH]c2ccccc12 | 97.4% |
| C[C@@H](Nc1c(C#N)cnc2ccc(-c3cnc(Cl)c(NS(C)(=O)=O)c3)cc12)c1ccccc1 | -30% (active) |
| CCN(CC)c1ccc(NC2=C(Cl)C(=O)c3nc(C)ccc3C2=O)cc1 | 126% |
| C#Cc1nc(C(=O)NCCC(=O)Nc2ccc(NC(=O)c3ccc(/C=C/C(=O)c4nccn4C)cc3)cc2)cs1 | 56.6% |
| CCN(CC)CCn1c2ccc(O)cc2c2sc3cc(OC)ccc3c(=O)c21 | 40.7% |
| CC1(C)CC[C@]2(C(=O)N3CCOCC3)CC[C@]3(C)C(=CC[C@@H]4[C@@]5(C)C/C(=C/c6ccccn6)C(=O)C(C)(C)[C@@H]5CC[C@]43C)[C@@H]2C1 | 34.1% |
| Cc1nc(-c2ccccc2O)ccc1C(=O)N=Nc1c(O)[nH]c2ccc(Br)cc12 | 93.7% |
| O=C(CCn1c[n+](CC(=O)c2ccc(-c3ccccc3)cc2)c2ccccc21)Nc1cccc2cccnc12 | 41% |
| COC(=O)c1[nH]nc2c1C1(C(=O)c3cccc4cccc1c34)C(C#N)=C(N)O2 (stereo not drawn) | 80.4% |
| N=c1c2cc(-c3ccccc3)oc2ncn1/N=C/c1ccc(Cl)cc1 | 88.7% |

| SMILES | growth |
| --- | --- |
| Cc1ccc(-n2c(/C=C3\C(=O)Nc4ccccc43)ccc2CO)cc1 | 41.5% |
| CC(=O)N(C)C1CCc2c(sc(NC(=O)c3ccc(C(C)(C)C)cc3)c2C(N)=O)C1 (stereo not drawn) | 39.2% |
| CC1(C)[C@@H](O)CC[C@]2(C)[C@H]3CC[C@@H]4[C@H]5[C@H](C(=O)/C=C\c6ccc([N+](=O)[O-])cc6)CC[C@]5(O)CC[C@@]4(C)[C@]3(C)CC[C@@H]12 | 42.1% |
| Cc1ccc(NC(=O)CNc2cc(C(N)=O)cc(F)c2C)c(Cl)c1 | 48.4% |
| COc1ccc(N2CCN(C3=C(Cl)C(=O)C(C)=C(C)C3=O)CC2)cc1 | 107% |
| CN1CCN(c2ccc(/C=N/Nc3nc4ccccc4c(=O)n3-c3ccccc3)cc2)CC1 | 95.5% |
| COc1cc(-c2nc3sccn3c2-c2ccnc(S(C)(=O)=O)n2)ccc1F | 76.1% |
| Cc1ccc2c(c1)Oc1nc(N)c(C#N)c(N)c1C2Sc1ccc(F)cc1 (stereo not drawn) | -14.1% (active) |
| CCCn1cnc2c(c1=N)C(c1ccc(F)cc1)c1sc3c(C)cccc3c1O2 (stereo not drawn) | -4.36% (active) |
| COc1ccc(Cn2cc3c(c2-c2cc(OC)c(OC)c(OC)c2)CCc2c(CN4CCCC4)noc2-3)cc1 | -2.12% (active) |
| CC1=N[C@@H]2CN(C(=O)OC(C)(C)C)C[C@@H]2n2c1cc1ccccc1c2=O | 91.7% |
| COc1cc(OC)cc(C(=O)Nc2cccc(C#Cc3cccc4[nH]nc(N)c34)c2)c1 | -18.6% (active) |
| COc1ccccc1-n1cc(C#N)c(N)c1C(=O)c1ccc(Br)cc1 | 74.5% |
| CS(=O)(=O)Nc1cc(-c2ccc3ncc(C#N)c(NCc4cccc(F)c4)c3c2)cnc1Cl | 45.7% |
| CC[C@H](CO)Nc1ccc2ncc(C#Cc3cncc(C(=O)Nc4ccc(CN5CCN(C)CC5)c(C(F)(F)F)c4)c3)n2n1 | -91.3% (active) |
| COc1cc(-c2nc(SCCC(C)C)nc(NNC(=O)c3ccncc3)c2C#N)cc(OC)c1OC | 27.1% |
| CCCCCc1ccc(S(=O)(=O)Nc2cc(-c3csc(NC(=O)CN4CCN(CCO)CC4)n3)ccc2OC)cc1 | 92.6% |
| CCCn1cnc2c(c1=N)C(c1ccc(OC)cc1)c1sc3c(CC)cccc3c1O2 (stereo not drawn) | 16.5% |
| C#Cc1ccc(C(=O)NCc2ccc(/C=C/C(=O)c3nccn3C)cc2)cc1 | 67.3% |

Reference: PubChem BioAssay (NCI)
